The source of these data is PubChem BioAssay.

Calls of active or inactive are those of the source.
Also: test concentration not given here.

The first experiment can be described thus: basal 3T3-L1 adipocyte mitochondrial potential changes, profiling panel, cell-based, JC-1 fluorescence, 3T3-L1 adipocytes, 24 h, 100 nL compound (AID 1168). Particulars: JC-1 mitochondrial fluorescence, higher = more signal, called active from +8 up or from −8 down.
Regarding `[N-]=[N+]=Nc1ccccc1[C@@H]1OC(c2ccc(OCCCO)cc2)=N[C@]1(CCS(=O)(=O)c1ccccc1)C(=O)NCc1ccccc1`, the z-score was 3.88 (inactive).
Regarding `CC(C)C(CO)N1C(=O)[C@@H]2[C@H]3C(=O)OCC=C[C@H]3OC23C=CCN(CCN2CCOCC2)C(=O)[C@@H]13` (some centres undefined), the z-score was -0.648 (inactive).
On the same count and under the same terms, the same measure for `CN(C)C(=O)[C@@]1(CCC(=O)OC(C)(C)C)N=C(c2ccc(OCCCO)cc2)O[C@H]1c1ccccc1N=[N+]=[N-]`: -0.371 (inactive); for `C=CCNC(=O)[C@H]1[C@@H]2C(=O)O[C@@H](c3ccccc3)[C@@H](c3ccccc3)N2[C@@H](c2ccc(O)cc2)[C@]12C(=O)N(C(=O)OCCOC)c1ccc(C#CC3(O)CCCCCC3)cc12`: 0.509 (inactive).
Still for that read-out and setting: in the case of `CCOC(=O)C1=CC[C@@H](c2ccc(N(CC)CC)cc2)N(S(=O)(=O)c2ccc(C)cc2)[C@H]1c1ccc([N+](=O)[O-])cc1` it was -0.114 (inactive); in that of `CCCNC(=O)[C@@]1(Sc2ccc(C)cc2)CC(=O)N(Cc2ccccc2)[C@@H]1c1ccc(CO)cc1I`, -0.686 (inactive).
Still for that read-out and setting: in the case of `C[N+](C)(C)CCCCCCNC(=O)[C@H]1C[C@H]2C(=O)N3CCC[C@H]3C(=O)N2[C@H]1c1cccc(OCCO)c1` it was -0.416 (inactive); in that of `O=C(O)[C@]1(CCS(=O)(=O)c2ccccc2)N=C(c2ccc(OCCCO)cc2)O[C@@H]1c1ccccc1`, -0.372 (inactive).

A short description of the next experiment: basal RPMI8226 mitochondrial membrane potential changes, profiling panel, cell-based, JC-1 fluorescence, 24 h, 100 nL compound (AID 1169). Conditions: RPMI8226 myeloma, JC-1 mitochondrial potential fluorescence, higher = more signal.
In turn, `CCOc1cc(C(O)C2C=CC3C(=O)NC(=O)C3N2Nc2ccccn2)ccc1O` (centres undefined) showed a z-score of -0.0441.
Still for that read-out and setting: the same measure for `Cc1cc(C)c(C(O)C2C=CC3C(=O)N(c4ccccc4)C(=O)C3N2Nc2ccccc2)c(C)c1` (centres undefined): -0.225.
The molecule `CCCC=C(CCC)[C@@H](NS(=O)(=O)c1ccccc1)c1ccc(C(F)(F)F)cc1` displayed a z-score of -0.981.
For `COCCCNC(=O)[C@@]1(Cc2ccccc2)COC(c2ccc(OCCCO)cc2)=N1`, the z-score is -0.367.
The same measure, in the same setting: the same measure for `C[C@@]1([C@@H](NC(=O)c2cccs2)c2ccc(-c3ccccc3)cc2)C[C@H]1C1CCCCC1`: -0.843.
On the same count and under the same terms, in the case of `COc1ccc(C#Cc2ccc3c(c2)[C@]2(C(=O)N3)[C@H](c3ccc(OCCO)cc3)N3[C@H](c4ccccc4)[C@H](c4ccccc4)OC(=O)[C@H]3[C@@H]2C(=O)N2CCN(c3ncccn3)CC2)cc1` it was -0.507; in that of `CC(C)C[C@@H]1NC(=O)[C@@H]2C[C@H](C(=O)NCc3ccc(F)cc3)[C@H](c3ccc(O)cc3)N2C1=O`, 0.182.
The molecule `CCCN1C(=O)[C@@H]2Cc3c([nH]c4ccccc34)[C@@H](c3cccc(O)c3)N2C1=O` displayed a z-score of -0.137.
On the same count and under the same terms, in the case of `COC(=O)[C@@]1(Cc2ccc(OC)cc2)[C@H]2c3cc(C(=O)N4CCCC4)n(CCc4ccc(O)c(OC)c4)c3C[C@H]2CN1C(=O)c1ccccc1` it was -0.167.
Still for that read-out and setting: in the case of `C=CC[C@]1(C(=O)NCC(O)CO)N=C(c2ccc(OCCCO)cc2)O[C@H]1c1ccccc1N=[N+]=[N-]` (some centres undefined) it was -0.49; in that of `COc1ccc([Si](C)(C)[C@@H]2[C@@H](CCO)O[C@]3(C(=O)N(Cc4ccc(N5C(=O)c6ccccc6Oc6ccccc65)cc4)c4ccccc43)[C@H]2C)cc1`, -1.06; in that of `COC(=O)[C@@]1(Cc2ccccc2N=[N+]=[N-])N=C(c2ccc(OCCCO)cc2)O[C@H]1c1ccccc1`, -1.06.
The same measure, in the same setting: the same measure for `C=C(COC)/C(=C/C[C@@H](OC(=O)c1ccncc1)c1cccc(OCCO)c1)c1cc(C(=O)OC)ccc1OC`: -0.574.
`COCCCNC(=O)[C@]1(Cc2ccccc2)N=C(c2ccc(OCCCO)cc2)O[C@@H]1c1ccccc1N=[N+]=[N-]` gave a z-score of -1.1.
Same read-out and setting: in the case of `Cc1ccccc1C(O)C1C=CC2C(=O)N(C)C(=O)C2N1Nc1ccc([N+](=O)[O-])cc1[N+](=O)[O-]` (centres undefined) it was -0.0251.
In turn, `CCCCCCCCCCC(O)C1C=CC2C(=O)NC(=O)C2N1Nc1ccccn1` (centres undefined) came in with a z-score of -0.944.
On the same count and under the same terms, the same measure for `Cc1ccc(S[C@]2(C(=O)O)CC(=O)N(C3CCCCC3)[C@@H]2c2ccc(CO)cc2)cc1`: -0.148.
The same measure, in the same setting: in the case of `CC(C)c1ccc(NN2C(C(O)c3ccccn3)C=CC3C(=O)N(c4ccccc4)C(=O)C32)cc1` (centres undefined) it was -0.597; in that of `COc1ccc(C(=O)Nc2ccc(CN3C(=O)[C@@]4(O[C@@H](CC(=O)N5Cc6ccccc6C[C@H]5CO)[C@H]([Si](C)(C)c5ccc(OC)cc5)[C@H]4C)c4ccccc43)cc2)cc1`, -0.957.
In turn, `CCOC(=O)C[C@H]1[C@H](OC(=O)c2cc3ccccc3oc2=O)[C@@H](NC(=O)c2ccc3ccccc3n2)c2cc(OCCCO)ccc2N1C(=O)c1ccc2ccccc2n1` showed a z-score of -0.115.
Same read-out and setting: the same measure for `COC(=O)[C@]1(Cc2ccccc2CN=[N+]=[N-])N=C(c2ccc(OCCCO)cc2)O[C@@H]1c1ccccc1`: -1.05; for `COC(=O)[C@@]1(Cc2ccccc2)[C@H]2c3cc(C(=O)N4CCCC4)n(Cc4ccccc4)c3C[C@H]2CN1C(=O)c1ccccc1`: -0.737; for `O=C1c2ccccc2C(=O)C2CC([C@H]3Oc4ccccc4S(=O)(=O)N4CCC[C@@H]34)=CCC12` (some centres undefined): -0.667.
Still for that read-out and setting: the same measure for `CCOC(=O)C1=CC[C@@H](c2cccc(Br)c2)N(S(=O)(=O)c2ccc(C)cc2)[C@H]1c1ccc([N+](=O)[O-])cc1`: -0.841; for `C#CCOC(=O)N[C@H](C=CCCCC)c1ccccc1`: 0.15; for `COCCOC(=O)N1C(=O)[C@@]2(c3ccccc31)[C@H](c1ccccc1OCCO)N1[C@H](c3ccccc3)[C@H](c3ccccc3)OC(=O)[C@H]1[C@@H]2C(=O)N1CCc2cc(OC)c(OC)cc2C1`: -0.337.
`CN1C(=O)C2C=CC(C(O)c3cccc4ccccc34)N(NC(=O)OC(C)(C)C)C2C1=O` (centres undefined): the z-score turned out to be 0.219.
On the same count and under the same terms, in the case of `CN(C)C(=O)[C@@]1(Cc2ccccc2N=[N+]=[N-])N=C(c2ccc(OCCCO)cc2)O[C@H]1c1ccccc1N=[N+]=[N-]` it was -1.26; in that of `[N-]=[N+]=Nc1ccccc1[C@@H]1OC(c2ccc(OCCCO)cc2)=N[C@]1(CCS(=O)(=O)c1ccccc1)C(=O)NCc1ccccc1`, -1.03.
Still for that read-out and setting: the same measure for `CC(C)C(CO)N1C(=O)[C@@H]2[C@H]3C(=O)OCC=C[C@H]3OC23C=CCN(CCN2CCOCC2)C(=O)[C@@H]13` (some centres undefined): 0.237.
On the same count and under the same terms, in the case of `CN(C)C(=O)[C@@]1(CCC(=O)OC(C)(C)C)N=C(c2ccc(OCCCO)cc2)O[C@H]1c1ccccc1N=[N+]=[N-]` it was -0.432; in that of `C=CCNC(=O)[C@H]1[C@@H]2C(=O)O[C@@H](c3ccccc3)[C@@H](c3ccccc3)N2[C@@H](c2ccc(O)cc2)[C@]12C(=O)N(C(=O)OCCOC)c1ccc(C#CC3(O)CCCCCC3)cc12`, -0.713.
Regarding `CCOC(=O)C1=CC[C@@H](c2ccc(N(CC)CC)cc2)N(S(=O)(=O)c2ccc(C)cc2)[C@H]1c1ccc([N+](=O)[O-])cc1`, the z-score is -0.673.
Still for that read-out and setting: in the case of `CCCNC(=O)[C@@]1(Sc2ccc(C)cc2)CC(=O)N(Cc2ccccc2)[C@@H]1c1ccc(CO)cc1I` it was -0.935; in that of `C[N+](C)(C)CCCCCCNC(=O)[C@H]1C[C@H]2C(=O)N3CCC[C@H]3C(=O)N2[C@H]1c1cccc(OCCO)c1`, -0.173.
The same measure, in the same setting: in the case of `O=C(O)[C@]1(CCS(=O)(=O)c2ccccc2)N=C(c2ccc(OCCCO)cc2)O[C@@H]1c1ccccc1` it was -0.928.
